# Screening data: PubChem, National Center for Advancing Translational Sciences (NCATS)
# GLS inh: qHTS for Inhibitors of Glutaminase (GLS); GLS enzymatic activity, qHTS titration; Potency, µM (titrated, usually from 45.5 µM), hits mostly inhibitors; hit rate 0.21% among 410,000; AID 624170, 2012
#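 Compounds were pin-transferred onto hKGA, after which L-glutamine (1 mM solution) and a detection mix of glutamate oxidase, HRP and Amplex Red were added. Initial and 30 min RT fluorescence reads were collected.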
# MmCpn inh: Inhibitors of TCP-1 ring complex (TRiC) of Methanococcus maripaludis (MmCpn): qHTS. Chaperonin Mm-Cpn (Methanococcus maripaludis). purified Mm-Cpn ATPase, ADP Transcreener TR-FRET. Potency, µM (top dose mostly 76.9 µM), usual class: inhibitors. hit rate 0.031% among 330,000. AID 504842, 2011; also: nearly all actives have a fitted effect of over 80% in size
#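 Purified archaeal chaperonin (25 nM final) was preincubated with compound for 10 min at 37°C, then ATP (10 uM final) was added for 30 min at 37°C in Tris pH 7.4/KCl/MgCl2/DTT buffer. ADP was quantified by HTRF Transcreener TR-FRET.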
# Akt phos inh: HTS Assay for Inhibitors of Akt Phophorylation: Primary Screen. Neuro2A IGF-stimulated pAkt S473 HTRF, 20 min; stronger effect = lower value. activity change, % for hits at 50 µM. hit rate 0.32% among 360,000; in the data active = activity change below about -80%; inconclusive = mostly about -51% to -80%
#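 Single-point screen (50 µM final compound) in Neuro2A cells stimulated 20 min with 6 nM IGF at 37 deg C. After lysis, Ser473-phosphorylated Akt read by HTRF (ex 330 nm, em 615/665 nm) as the 665/615 ratio.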
# GRP78 ERSR act: qHTS for Inducers of the Endoplasmic Reticulum Stress Response (ERSR) in Human Glioma: qHTS; hit rate 0.02% among 420,000; Potency, µM, usual class: activators; U87-MG GRP78 promoter luciferase reporter, 16 h; also: series mostly up to about 76 µM; nearly all actives have a fitted effect of over 35% in size
#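 ERSR induction read as luciferase luminescence (Bright-Glo, 10 min at room temperature) in stably transfected human U87-MG glioma cells exposed to compounds for 16 h, using GRP78 as sensor.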
# mIDH1 inhibitor: qHTS for Inhibitors of mutant isocitrate dehydrogenase 1 (IDH1): qHTS. Isocitrate dehydrogenase [NADP] cytoplasmic (Homo sapiens), O75874. IDH1-R132H enzyme, NADPH consumption, diaphorase/resazurin fluorescence. Potency, µM (top dose mostly 76.6 µM), most hits filed as inhibitors. hit rate 0.093% among 390,000; also: nearly all actives have a fitted effect of over 65% in size
# Target sequence (O75874 whole entry R132H, stated change not applied): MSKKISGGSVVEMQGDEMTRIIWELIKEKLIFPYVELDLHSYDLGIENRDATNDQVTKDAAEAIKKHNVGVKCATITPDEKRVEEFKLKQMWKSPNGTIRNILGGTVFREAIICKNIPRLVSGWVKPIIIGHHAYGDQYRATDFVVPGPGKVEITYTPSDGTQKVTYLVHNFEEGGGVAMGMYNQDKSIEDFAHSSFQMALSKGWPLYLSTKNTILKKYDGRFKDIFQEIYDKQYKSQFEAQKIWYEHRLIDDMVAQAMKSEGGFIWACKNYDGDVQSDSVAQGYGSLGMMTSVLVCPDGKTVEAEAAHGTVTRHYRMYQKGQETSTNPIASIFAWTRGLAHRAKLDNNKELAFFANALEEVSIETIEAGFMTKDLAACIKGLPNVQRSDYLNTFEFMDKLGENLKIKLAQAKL
#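 IDH1-R132H (0.5 ug/mL dispensed) in pH 7.5 Tris buffer was preincubated 30 min with compound, then given a substrate mix of 0.016 mM NADPH and 2 mM alpha-KG for 80 min at room temperature; remaining NADPH was read by diaphorase/resazurin fluorescence.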
# CCT modulator: High-Throughput Screening for Modulators of Cytosolic Chaperonin Activity | purified chaperonin ATPase assay, HTRF ADP detection, 30 min | activity change, % (concentration not given with the values), hits read low | hit rate 0.3% among 360,000; in the data active = activity change below about -30%
#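 Enzyme 40 or 20 nM (batch-dependent) in Tris pH 7.4/KCl/MgCl2/DTT; cpd 76 uM single point; ATP 10 uM; 30 min 37 °C; Transcreener ADP HTRF detection, 30 min RT; ratio 665/615.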
# Hits are given with their value; 0 = inactive; ? = inconclusive; - = not tested or not shown. Only some compounds are listed: those with a hit (about 0.85% of all), similar ones and a draw of the others. Unless noted, calls follow the shape of the dose curve; as a rule, active = well fitted curve in the direction sought with a large enough effect; inconclusive = small, poorly fitted or top-dose-only effect, or another doubt; inactive = no such curve, though single readings can be large; an effect the other way counts as inactive or inconclusive.
SMILES,GLS inh,MmCpn inh,Akt phos inh,GRP78 ERSR act,mIDH1 inhibitor,CCT modulator
O=C1CC(c2ccc(F)cc2)Cc2nc(NCc3ccco3)ncc21 (configuration not stated),0,0,-84%,0,0,0
CCOC(=O)c1c(C)nc2sc3c(=O)n(-c4ccc(OC)cc4)nnc3c2c1-c1ccc(OC)cc1,0,0,0,0,0,0
CCOC(=O)CN[C@@H](C(=O)N1CC[C@H]1C(=O)NCc1ccc(/C(N)=N/O)cc1)C1CCCCC1,0,-,-,0,-,-
CCC(C)NC(=O)c1cc(Sc2cccc(Cl)c2)nc2ccccc12 (configuration not stated),0,-,-,0,0,-
O=C(CCSc1ccc(Cl)cc1)c1cccs1,0,0,-107.4%,0,0,0
CCOC(=O)CCc1c(C)c2c(C)nn(-c3ccccc3)c2[nH]c1=O,0,0,0,0,0,-33.8
COc1ccc(/C=C/C(=O)O)cc1S(=O)(=O)NC1CCS(=O)(=O)C1 (configuration not stated),0,0,0,0,0,-96.9
C=CCNC(=O)C1CCN(S(=O)(=O)c2ccccc2)CC1,0,0,-95%,0,0,0
Cc1cccc(CNC(=O)c2cnn(-c3ncc4c(n3)-c3ccccc3CC4)c2C2CC2)n1,-,-,-,0,-,-
Cc1oc2c(c(C)cc3oc(=O)c(CC(=O)N[C@@H](C)C(=O)O)c(C)c32)c1C,0,0,0,0,0,-32.7
O=C1c2ccsc2SCCN1Cc1ccc(Cl)cc1,0,0,-123.6%,0,0,0
CC1CC2C3CCC4=CC(=O)C=CC4(C)[C@@]3(F)C(O)CC2(C)[C@@]1(O)C(=O)CCl (some centres not stated),0,-,-,0,-,-
COc1ccc(-c2c(-c3ccccc3OC)sc3ccccc23)cc1,0,14.1µM,0,0,0,0
O=[S@]1Oc2ccccc2-c2ccccc21,0,-,0,0,0,-71.3
S=c1[nH]nc(-c2cccc(Br)c2)o1,0,31.6µM,-108.4%,0,0,0
Cc1ccc2c(c1)CN(CCC(=O)NCc1cc(C)n(C)n1)CC(C)O2 (configuration not stated),-,-,-,0,-,-
Cc1cc(S(=O)(=O)N2CCCC(N(C)CCc3ccccn3)C2)c(C)cc1Cl (configuration not stated),0,0,-,0,0,-75
COc1cccc(CNc2ncnc3sc(C(=O)N4CC5CCC4C5)c(C)c23)c1OC (configuration not stated),-,-,-,0,-,-
CCN(CC)CCN1CNC(=S)NC1,0,-,0,0,0,-34.3
NC(=O)c1ccccc1NCC(=O)c1ccc(Cl)cc1,0,0,0,0,52µM,0
COc1ccc(/C=C/C(=O)C2C(=O)C=C(C)OC2=O)cc1O (configuration not stated),7.1µM,0,0,0,0,0
COc1ccc(OC)c(CN2CCCC(n3cc(C(=O)N4CCCCC4)nn3)C2)c1 (configuration not stated),-,-,-,0,-,-
COc1ccccc1NC(=O)N1CCN(c2cccc(C(F)(F)F)c2)CC1,0,0,0,0,0,0
O=C(CN1CCN(c2ccc(O)cc2)CC1)N1CCc2ccccc21,8.91µM,0,0,0,0,0
O=C(CC1(c2cccc(F)c2)CC(=O)N(Cc2cccnc2)C1=O)N1CCCCCCC1 (configuration not stated),-,-,-,0,-,-
SMILES,GLS inh,MmCpn inh,Akt phos inh,GRP78 ERSR act,mIDH1 inhibitor,CCT modulator
COc1ccc(NC(=O)CCN2CCN(S(=O)(=O)c3ccc(C(C)C)cc3)CC2)cc1,?,0,0,0,0,0
O=C(NCC1Cc2cccc(-c3ccccn3)c2O1)c1cnn2cccnc12 (configuration not stated),-,-,-,0,-,-
CCOC(=O)c1nn2c(C(F)(F)F)cc(-c3ccc(C)cc3)nc2c1Cl,0,-,-,0,0,-
CCOC(=O)C1CCCN(C(=O)c2cc(-c3ccco3)nc3ccccc23)C1 (configuration not stated),13µM,0,0,0,0,0
CCCc1nnc(SCC(=O)N2CCCC2)n1Cc1ccco1,0,0,0,0,0,-46.7
Cc1ncsc1CCC(=O)N1CCCC(c2nc(-c3ccncc3)ncc2-c2ccccc2)C1 (configuration not stated),-,-,-,0,-,-
CC(Oc1ccccc1)C(=O)NCC1Cc2cc(F)cc(-c3ccccn3)c2O1 (configuration not stated),-,-,-,0,-,-
CCOC(=O)C1=C(O)/C(=C/c2ccc(OCC(=O)O)c(OCC)c2)SC1=Nc1ccc(C)cc1,0,0,0,0,?,0
CCOC(=O)C1CCCN(C(=O)c2ccc3nc(-c4ccccc4)c(-c4ccccc4)nc3c2)C1 (configuration not stated),0,40µM,-,0,0,0
CCOC(=O)c1c(NC(=O)CN2CCOCC2)sc2c1CCCC2=O,0,0,0,0,0,0
COc1ccccc1N1C(=O)C=C(Sc2nc(C)cc(C)n2)C1=O,7.9µM,0,0,0,0,0
COc1nc(-c2ccc(C)cc2)ccc1-c1noc(-c2cccnc2)n1,0,0,-105%,0,0,0
COc1ccc(-c2cc(C#N)nc(NN)n2)cc1,17.8µM,0,0,0,0,0
CCCOc1cccc(C(=O)Nc2cc(NC(=O)c3ccco3)ccc2OC)c1,0,0,-107.4%,0,0,0
C=CCn1c(=O)n(CCC#N)c(=O)n(CCC#N)c1=O,0,0,-99%,0,0,0
CCOC(=O)Cn1cnc2c(cnn2-c2ccc(C)c(C)c2)c1=O,0,-,-,0,0,-
N=C1/C(=C\c2ccc(-c3cc(Cl)cc(Cl)c3)o2)C(=O)N=C2SC=C(c3ccccc3)N12,0,0,0,0,0,0
CC(C)(O)C#Cc1ccc(CN2CCc3nnc(CNC(=O)c4cccc(F)c4)n3CC2)cc1,-,-,-,0,-,-
CCCCn1c(C(C)NC(=O)c2cccs2)nc2ccccc21 (configuration not stated),0,0,-102.8%,0,0,0
O=C(c1n[nH]c2c1CCCC2)N1CCC(n2c(C3CCCO3)nc3ccccc32)CC1 (configuration not stated),-,-,-,0,-,-
Cc1nnc(SCC(=O)N2CCN(c3ccccc3F)CC2)n1C1CC1,0,0,0,0,0,-97.0
COc1ccc(C2=C(Nc3ccc(F)cc3)c3ccccc3C2=O)cc1,0,0,-136.7%,0,0,0
Cc1cc(C)c2c(NC(=O)CCl)nn(C)c2n1,0,?,0,39.8µM,0,0
Cc1ccccc1C(=O)NC(C)c1nnc2n1CCN(Cc1ccc(F)cc1)CC2 (configuration not stated),-,-,-,0,-,-
